Measurements: the supplement of paper PMC11732987, “Enantioselective OTUD7B fragment discovery through chemoproteomics screening and high-throughput optimisation” (Communications Chemistry, 2025)
Unmarked numbers belong to inactive results.

What follows are compounds tested against T1, VCPIP1 (UniProt Q96JH7) (assay: log2 ratio of Biotin-Ahx-Ub-VS probe labelling (fragment/DMSO); higher = less target engagement (more negative = stronger competition), active = hit call of the paper (q ≤ 0.05, log2 ratio ≤ -1)). Settings: compound concentration: 200 uM; treatment time: 3 h.
T1 sequence (whole entry): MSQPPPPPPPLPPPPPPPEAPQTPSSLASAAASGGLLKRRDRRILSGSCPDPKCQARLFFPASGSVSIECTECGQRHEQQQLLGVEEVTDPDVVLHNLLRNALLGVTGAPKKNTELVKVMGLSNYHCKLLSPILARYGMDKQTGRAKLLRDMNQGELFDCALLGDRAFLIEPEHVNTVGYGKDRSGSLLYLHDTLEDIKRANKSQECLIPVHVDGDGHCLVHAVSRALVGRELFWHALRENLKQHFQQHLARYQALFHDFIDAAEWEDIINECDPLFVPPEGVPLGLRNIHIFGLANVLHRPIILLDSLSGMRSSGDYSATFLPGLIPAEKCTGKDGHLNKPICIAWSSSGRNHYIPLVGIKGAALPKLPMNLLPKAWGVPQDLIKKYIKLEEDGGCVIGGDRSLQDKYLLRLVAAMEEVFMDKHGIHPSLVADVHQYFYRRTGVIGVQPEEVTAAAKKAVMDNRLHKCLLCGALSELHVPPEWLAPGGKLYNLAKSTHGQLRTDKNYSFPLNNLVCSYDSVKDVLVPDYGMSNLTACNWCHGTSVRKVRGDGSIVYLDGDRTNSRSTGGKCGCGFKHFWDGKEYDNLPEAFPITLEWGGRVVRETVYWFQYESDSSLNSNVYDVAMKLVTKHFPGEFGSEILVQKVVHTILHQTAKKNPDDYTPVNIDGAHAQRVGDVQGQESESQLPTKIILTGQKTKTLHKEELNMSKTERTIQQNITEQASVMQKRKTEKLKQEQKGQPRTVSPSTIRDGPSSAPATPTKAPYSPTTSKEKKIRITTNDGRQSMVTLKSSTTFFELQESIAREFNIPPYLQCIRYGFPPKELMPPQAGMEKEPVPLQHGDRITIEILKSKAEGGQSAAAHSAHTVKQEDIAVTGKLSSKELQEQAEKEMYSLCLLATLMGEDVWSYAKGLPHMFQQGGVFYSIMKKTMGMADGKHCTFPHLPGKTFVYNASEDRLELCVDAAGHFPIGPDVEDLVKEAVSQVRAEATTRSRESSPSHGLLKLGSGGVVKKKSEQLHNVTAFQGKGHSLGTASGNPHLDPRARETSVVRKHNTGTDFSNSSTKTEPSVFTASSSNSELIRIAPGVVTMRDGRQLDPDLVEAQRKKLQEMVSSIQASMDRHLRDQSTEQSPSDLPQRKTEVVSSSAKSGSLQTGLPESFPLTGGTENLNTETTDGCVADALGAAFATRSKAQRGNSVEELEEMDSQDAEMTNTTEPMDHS
Protocol: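 Competitive ABPP in HEK293T cell lysate. Lysates were treated with each chloroacetamide fragment at 200 µM for 3 h, then with Biotin-Ahx-Ub-VS (0.5 µM, 1 h), NeutrAvidin-enriched and analysed by diaPASEF LC-MS/MS. Protein LFQ was median-normalised; average log2 ratio is fragment/DMSO from an unpaired t-test (n=3 treated, n=44 DMSO). Hits: q ≤ 0.05, log2 ratio ≤ -1, unique peptides ≥ 2.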

Structure (SMILES)	log2 ratio of Biotin-Ahx-Ub-VS probe labelling
Cl.O=C(CCl)N[C@H]1C[C@@H](n2cccn2)C1	-0.848
Cn1cc(CN(Cc2ccc(Cl)cc2)C(=O)CCl)cn1	-0.623
Cl.O=C(CCl)N1CCc2ncncc2C1	-0.0226
Cl.Cn1ncc2c1CC(NC(=O)CCl)CC2 (stereo not given)	-0.665
O=C(CCl)Nc1cccc(NC(=O)c2ccccc2)c1	-2.42 (active)
N#Cc1ccccc1N1CCN(C(=O)CCl)CC1	-1.53 (active)
O=C(CCl)Nc1cc2c(cc1Cl)OCCCO2	-2.71 (active)
Cc1cc(NC(=O)CCl)n(-c2ccccc2)n1	-0.6
CN(C(=O)CCl)c1nc2ccccc2s1	-0.54
Cl.O=C(CCl)NCCc1ncc(F)cc1F	-1.69 (active)
O=C(CCl)NCCc1ccc2c(c1)OCCO2	-2.55 (active)
CC(c1ccccc1)N(C)C(=O)CCl (stereo not given)	-0.328
O=C(CCl)N1CCC2(CCC(O)CC2)CC1	-0.183
CC(NC(=O)CCl)c1cccc2ccccc12 (stereo not given)	-1.05 (active)
O=C(CCl)Nc1cccc2ncccc12	-0.848
O=C(CCl)Nc1ccc2c(c1)OC(F)(F)O2	-1.43 (active)
O=C(CN1CCN(C(=O)CCl)CC1)Nc1cccc(F)c1	-0.698
COc1ccc(CN(C)C(=O)CCl)cc1	-1.54 (active)
Cc1nc(CC2CCN(C(=O)CCl)CC2)no1	-0.733
O=C(CCl)NCc1cccc(F)c1	-1.16 (active)

Structure (SMILES)	log2 ratio of Biotin-Ahx-Ub-VS probe labelling
CS(=O)(=O)c1ccc(CNC(=O)CCl)cc1	-1.22 (active)
CCN(C(=O)CCl)C1CCCCC1	-0.114
O=C(CCl)N1CC2(CCOCC2)C1	-0.356
O=C(CCl)NC1CCCCNC1=O (stereo not given)	-0.603
N#Cc1ccc(Cl)cc1NC(=O)CCl	-1.7 (active)
CNC(=O)Cn1cc(NC(=O)CCl)cn1	-0.495
Cc1cccc(NC(=O)[C@@H]2CCCN2C(=O)CCl)n1	-0.551
CC(NC(=O)CCl)c1csc(-c2ccccc2)n1.Cl (stereo not given)	-2.16 (active)
CC(NC(=O)CCl)c1cc2n(n1)CCCC2.Cl (stereo not given)	-0.662
Cl.O=C(CCl)NCc1cc2c(nc1O)CCCC2	-1.56 (active)
O=C(CCl)N1CCCC2CCCCC21 (stereo not given)	-2.13 (active)
Cc1ccc(C(=O)NCCNC(=O)CCl)cc1	-2.4 (active)
Cc1ccccc1CN(C)C(=O)CCl	-1.46 (active)
Cc1cnc2[nH]cc(CCNC(=O)CCl)c2c1	-1.05 (active)
O=C(CCl)NCC(=O)N1CCCC1	-0.323
CN(C)C(=O)c1ccc(NC(=O)CCl)cc1	-0.601
Cc1ccc(CC(NC(=O)CCl)c2ccccn2)cc1.Cl (stereo not given)	-1.64 (active)
CC(NC(=O)CCl)c1ccc2[nH]ncc2c1 (stereo not given)	-2.26 (active)
O=C(CCl)N1CCCC1c1ccsc1 (stereo not given)	-1.07 (active)
Cc1ccc(CN(C)C(=O)CCl)o1	-0.13
